# Screens: PubChem BioAssay, National Center for Advancing Translational Sciences (NCATS)
# ALDH1A1 inh: blocks purified human ALDH1A1 activity; Potency, µM (titrated, usually from 75.3 µM), usual class: inhibitors; Purified ALDH1A1, NADH fluorescence, propionaldehyde substrate; P00352; actives 7.3% (n = 220,000); active = well fitted inhibition curve with a large enough effect, not every such curve was filed as active; inconclusive = small, poorly fitted or top-dose-only effect, or another doubt; inactive = no such curve, though single readings can be large or run the other way
# Target sequence (P00352 whole entry, looked up): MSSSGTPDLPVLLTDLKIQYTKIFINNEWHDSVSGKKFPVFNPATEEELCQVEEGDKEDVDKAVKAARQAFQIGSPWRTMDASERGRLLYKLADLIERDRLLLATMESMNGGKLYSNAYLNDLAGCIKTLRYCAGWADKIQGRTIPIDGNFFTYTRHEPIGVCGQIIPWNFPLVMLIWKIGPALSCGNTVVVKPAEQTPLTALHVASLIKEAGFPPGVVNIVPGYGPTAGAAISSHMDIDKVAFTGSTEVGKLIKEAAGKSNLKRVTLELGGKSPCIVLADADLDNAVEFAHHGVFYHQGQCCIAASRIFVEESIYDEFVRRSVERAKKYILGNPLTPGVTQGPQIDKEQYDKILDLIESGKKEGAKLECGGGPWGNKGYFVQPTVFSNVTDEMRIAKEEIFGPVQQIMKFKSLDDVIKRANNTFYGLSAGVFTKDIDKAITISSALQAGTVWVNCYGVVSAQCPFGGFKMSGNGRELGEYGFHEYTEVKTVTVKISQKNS
# PLK1 PBD block: blocks phosphopeptide binding to human PLK1 polo-box domain | Plk1 PBD binding of FITC phosphopeptide, fluorescence polarization | actives 2.8% (n = 360,000) | AID 720504 | Potency, µM, most hits filed as inhibitors | P53350; note: series mostly up to about 57 µM; nearly all actives have a fitted effect of over 65% in size
# RORg inh: blocks mouse ROR gamma transcriptional activity. actives 5.4% (n = 310,000). Potency, µM (highest dose often 53.6 µM), hits mostly inhibitors. Drosophila S2 Gal4-RORgamma UAS-luciferase reporter, 20 h. P51450; note: nearly all actives have a fitted effect of over 60% in size
#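 Luminescence from a UAS-regulated Photinus luciferase reporter in stably transfected Drosophila Schneider cells is measured; decreased signal marks ROR gamma inhibition. Fusion expression is induced by 700 uM copper sulfate for 20 hr.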
# Gal4-VP16 FLuc: inhibits Gal4-VP16 luciferase reporter, ROR gamma counter-screen. Drosophila S2 Gal4-VP16 UAS-luciferase, luminescence, 20 h. Potency, µM (highest dose often 53.6 µM), usual class: inhibitors. AID 2546. actives 3.5% (n = 310,000);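 note: Gal4-VP16 expression switched on by copper sulfate through the metallothionein promoter; nearly all actives have a fitted effect of over 50% in size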
# Sfp PPTase inh: Sfp phosphopantetheinyl transferase inhibition. AID 1490. Biochemical Sfp PPTase activity, qHTS. Potency, µM, usual class: inhibitors. actives 3.5% (n = 310,000). Q9F4F7;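 note: the enzyme is Sfp with the accession as filed and its product quenches rhodamine fluorescence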
#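 After 15 min at room temperature with compound, 15 nM Sfp received 5 uM rhodamine-CoA plus 12.5 uM BHQ-2-ybbR (50 mM Hepes pH 7.6, 10 mM MgCl2). Rate came from the fluorescence difference over 30 min, ex 525/em 598 nm.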
# Hits are given with their value; - = inactive; ? = inconclusive; . = no result shown; ! = not active in a repeat; [ ] = dose if it differs, or a comment. An excerpt weighted towards active compounds, which were near 12% of everything screened. Unless noted, calls come from the whole dose curve; as a rule, active = well fitted curve in the direction sought with a large enough effect; inconclusive = small, poorly fitted or top-dose-only effect, or another doubt; inactive = no such curve, though single readings can be large; an effect the other way counts as inactive or inconclusive.
SMILES,ALDH1A1 inh,PLK1 PBD block,RORg inh,Gal4-VP16 FLuc,Sfp PPTase inh
COC(=O)c1ccc(CN2C(=O)C(C)ON=C2c2ncccc2C)o1 (stereo not drawn),.,-,.,.,.
Cc1ccccc1Cn1c(C)c(C(=O)NCCC#N)sc1=O,.,-,.,.,.
COCCCNC(=O)c1ccc(N2CCCC2)c(NS(=O)(=O)c2ccc(C)cc2)c1,14.1µM,-,-,-,?
CC1CCC2C(=O)N(c3ccc(C(=O)Oc4cccc5cccnc45)cc3)C(=O)C2C1 (stereo not drawn),?,-,6.3µM,3.2µM,10µM
COc1cccc(CN(C)CC(=O)Nc2ccccc2C(C)C)c1,20µM,-,-,-,?
C/C(=N\S(=O)(=O)c1ccc(C)cc1)NC(=S)Nc1ccccc1,?,-,11.2µM,-,-
CCOC(=O)[C@@H]1[C@H]2COc3cc(OC)ccc3[C@@H]2N2C(=O)N(c3cccc(F)c3)C(=O)[C@@]12C,.,-,10µM,-,-
Cc1ccc(NC(=O)C2CC(=O)Nc3ncnn32)cc1Cl (stereo not drawn),.,27µM,-,-,-
O=S(=O)(c1ccc(NC(=S)NC23CC4CC(CC(C4)C2)C3)cc1)N1CCCCC1,.,-,.,.,.
Cc1ccc(S(=O)(=O)c2nc(-c3ccco3)oc2NCC2CCCO2)cc1 (stereo not drawn),10µM,-,-,-,?
O=C(COc1ccccc1)NNC(=S)NC(=O)c1ccccc1,22.4µM,?,6.31µM,11.2µM,?
CCCn1c(=N)n(CC(=O)C(C)(C)C)c2ccccc21,-,-,?,-,-
Cc1cc(Cl)ccc1OCC(=O)NC(=S)Nc1ccccc1N1CCOCC1,-,-,4.5µM,?,-
O=[N+]([O-])c1ccc(-c2c[nH]c(=S)[nH]2)cc1,0.501µM,7.52µM,-,-,3.55µM
CN(C)c1ccc(NC(=O)CSc2nc(N)c(C(=O)Nc3ccc(N(C)C)cc3)s2)cc1,25.1µM,-,?,-,-
Cc1ccccc1-c1nc(CS(=O)CC(=O)NCCc2ccc(Cl)cc2)c(C)o1 (stereo not drawn),.,19µM,-,-,-
CCN(CC)CCN1C(=O)C(O)=C(C(=O)c2cccs2)C1c1ccccn1 (stereo not drawn),17.8µM,-,-,-,56.2µM
O=C(Nc1nnc(C2CC2)s1)C1Cc2ccccc2CN1S(=O)(=O)c1cccs1 (stereo not drawn),-,-,1.41µM,?,-
Cc1ccc(C(=O)N/N=C\c2ccc[nH]2)cn1,-,-,?,-,-
COc1cc(C(=O)NC(=S)Nc2ccc(N3CCCC3)cc2)cc(OC)c1OC,28µM,-,7.9µM,4.5µM,?
O=C(Cn1cc([N+](=O)[O-])nc1[N+](=O)[O-])N1CCN(c2ccccc2)CC1,-,-,5.6µM,?,-
CC(C)NC(=O)C1(C)CCCN1Cc1ccccc1C#N (stereo not drawn),.,-,.,.,.
CCn1cc(C(=O)Nc2ccccc2C(=O)OC)c(=O)c2ccc(C)nc21,?,.,-,-,-
Cc1ccc(-c2csc3ncnc(Sc4nnc(CN5CCCCCC5=O)o4)c23)cc1,7.94µM,-,10µM,?,-
COCCN(CCOC)Cc1cc(=O)oc2cc(C)ccc12,.,-,.,.,.
SMILES,ALDH1A1 inh,PLK1 PBD block,RORg inh,Gal4-VP16 FLuc,Sfp PPTase inh
Cc1nc(-c2ccccn2)nc(N(C)c2ccccc2)c1Cl,.,-,0.32µM,1.6µM,-
COc1ccc(OC)c(C(=O)CSc2nnnn2C)c1,?,-,-,-,?
O=C(NC(c1ccccc1)c1cnccn1)C1CCN(CCOc2ccc(Cl)cc2Cl)CC1 (stereo not drawn),.,-,.,.,.
Cc1ccccc1NS(=O)(=O)c1ccc(C(=O)NCC(C)(C)N2CCOCC2)cc1,.,-,.,.,.
CN1CCN(NS(=O)(=O)c2ccc(Cl)cc2)CC1,.,8.4µM,-,-,-
Cc1ccc(-n2cc[nH]c2=S)c(C)c1,?,?,10µM,?,-
COC(=O)[C@H]1C(OC)[C@@H](OC(=O)c2cc(OC)c(OC)c(OC)c2)C[C@@H]2CN3CCc4c([nH]c5cc(OC)ccc45)[C@H]3C[C@H]21 (stereo partly drawn),?,.,-,-,-
c1ccc(Nc2nc(-c3ccoc3)nc3ccccc23)cc1,?,.,?,-,-
CCOC(=O)N1CCN(C(=O)/C=C/c2cccc([N+](=O)[O-])c2)CC1,-,29.9µM,-,-,-
CCCCc1ccccc1NC(=S)NC1CCCC1,.,-,3.2µM,4.5µM,-
CC(C)CNC(=O)C1(C)CCN1C(=O)c1ccc(C(C)(C)C)cc1 (stereo not drawn),.,-,.,.,.
O=C(CNc1ccc2c(c1)OCO2)N/N=C\c1cn(Cc2ccc(F)cc2)c2ccccc12,2µM,.,?,10µM,-
COCCCn1c(=S)[nH]c2sc3c(c2c1=O)CCCS3,25.1µM,-,1µM,2.82µM,35.5µM
COc1ccc(S(=O)(=O)NCCN2CCNC2=O)cc1OC,-,-,-,-,-
O=C(c1ccc(Cl)cc1)N1CCC(O)(CSc2ccccc2)CC1,1.41µM,-,-,-,-
C#CCOc1ccc(/C=C2/C(=O)ON=C2C)cc1Br,.,1.7µM,-,-,56µM
O=S(=O)(c1ccccc1)N1CN2CN(C1)CN(S(=O)(=O)c1ccccc1)C2,-[13.5 µM],.,.,.,.
COC(=O)C1=CN(c2ccc(OC)cc2OC)C(N)=C(C#N)C1c1cccc([N+](=O)[O-])c1 (stereo not drawn),.,-,.,.,.
O=C(NCc1ccccc1)C1=C[C@H](c2ccc(Br)cc2)C[C@H](OCc2ccc(CO)cc2)O1,?,-,-,-,-
Cc1ccc(N=CC=C2OC(C)(C)C(C)(C)O2)cc1,?,-,-,-,-
Cc1nc(-c2ccccc2)cc(-c2ccccc2)n1,.,-,.,.,.
Cc1ccc(C)n1CCN1CCN(CC(=O)Nc2cc(C(F)(F)F)ccc2Cl)CC1,28µM,.,-,?,-
CCCc1c(OCCCOc2ccc(OCC(=O)O)cc2)ccc(CC=O)c1O,-,.,-,-,-
Cc1cccc(NC(=O)c2ccc3ccccc3n2)c1C,-,-,1.78µM,?,-
CC1CCN(c2nc3c(c(=O)n(C)c(=O)n3C)n2CCSc2nc3ccccc3o2)CC1,-,.,-,-,-
SMILES,ALDH1A1 inh,PLK1 PBD block,RORg inh,Gal4-VP16 FLuc,Sfp PPTase inh
COc1ccc(C(=O)NC(=S)NNC(=O)COc2ccccc2)cc1,17.8µM,?,7.08µM,?,-
O=c1c(-c2ccc(Cl)cc2)nc2cnc(N3CCNCC3)nc2n1-c1ccccc1,?,.,-,-,-
COC(=O)c1ccc(Nc2cc(C)nc3ncnn23)cc1,-,-,-,-,-
Cc1ccc(/C=N/NC(=O)c2nnn(-c3nonc3N)c2-c2ccc3c(c2)OCO3)s1,.,-,7.08µM,7.94µM,-
C/C(=N\NC(=O)c1nnn(-c2nonc2N)c1-c1ccccc1)c1cccnc1,.,-,-,-,-
O=c1[nH]cc(-c2ccc(Br)cc2)n1Cc1ccccc1,.,-,-,-,-
